# In paper PMC4552634, “A New Set of Chemical Starting Points with Plasmodium falciparum Transmission-Blocking Potential for Antimalarial Drug Discovery” (PLoS ONE, 2015):
# Where two headings read alike, the source gives them in different places. Screen size: about 13,000 compounds; about 3,200 (25%) showed an effect of 50% or more. The list shows a part of the results.
# Test system: P. falciparum stage V gametocytes
# Design: BacTiter-Glo ATP luminescence viability of purified stage V gametocytes in 384-well plates, per cent inhibition versus DMSO
# Settings: 48 h, 5 µM, inhibitor
Compound,% Inhibition [%],% Inhibition (% Inhibition) [%]
Cc1c(C)c2c(c(C)c1O)CC[C@](C)(C(=O)NC1CCC(CN3CCC(c4c[nH]c5ccccc45)CC3)CC1)O2 (stereo partly shown) [TCMDC-139890],–,-54.12
O=C(Nc1ccc(Cl)cc1)NC1CCN(CCCCCNC(=O)C2CC2c2ccc(Cl)c(Cl)c2)CC1 (stereo not shown) [TCMDC-136251],-16.96,–
FC(F)(F)c1ccc2[nH]c(-c3ccc(-c4cccc(CNCCc5ccncc5)c4)s3)nc2c1.O=C(O)C(F)(F)F [TCMDC-132849],-1.104,–
O=C(/C=C/c1ccc(Cl)c(Cl)c1)NCCCCCN1CCCN(C(=S)Nc2ccc(Cl)c(Cl)c2)CC1 [TCMDC-135896],-3.43,–
CC1(C)N=C(N)N=C(N)N1OCCOc1cccc(C(F)(F)F)c1 [TCMDC-131615],4.099,–
Cc1ccc2nc3c(cc(C(=O)NCCc4ccccc4)c(=N)n3CCCOC(C)C)c(=O)n2c1 [TCMDC-125408],-18.91,–
FC(F)(F)c1ccc2[nH]c(-c3ccc(-c4cccc(CNCc5ccccc5)c4)s3)nc2c1.O=C(O)C(F)(F)F [TCMDC-132708],-60.8,–
CCOCCCNc1nc2cc(OC)c(OC)cc2c2nc(-c3ccccc3)nn12 [TCMDC-124406],-8.61,–
COC(=O)Nc1cc(C(F)(F)F)ccc1N1CCC(CNS(=O)(=O)c2ccc(OC)cc2)CC1 [TCMDC-134157],29.26,–
CN1C2CCC1c1cc(NC(=O)c3cc(-c4ccc(Cl)cc4)cs3)ccc12 (stereo not shown) [TCMDC-134192],-60.68,–
Cc1nc2nc(N)nc(N)c2c(C)c1Cc1ccccc1I [TCMDC-137243],-2.242,–
COCCNCc1cccc(-c2ccccc2CN(C(=O)c2ccc3c(c2)OCO3)c2ccc(OC)cc2)c1 [TCMDC-140571],88.17,–
Cc1cc2c3c(N)nc(N)nc3ccc2n1C [TCMDC-137957],115.7,–
Cc1nn(-c2ccccc2)c2sc(C(=O)N(CCCN(C)C)c3nc(-c4ccccc4)cs3)cc12 [TCMDC-125428],100.2,–
O=C(Cc1ccccc1)NC(c1ccccc1)c1ccc2cccnc2c1O (stereo not drawn) [TCMDC-124383],92.16,–
CCCCCCCN(CCCCCCC)CCCC(=O)Nc1ccnc2ccc(OC)cc12.O=C(O)C(=O)O [TCMDC-139843],-16.87,–
CC(=O)c1sc2ccccc2c1O [TCMDC-125829],14.25,–

Compound,% Inhibition [%],% Inhibition (% Inhibition) [%]
CCCc1ccc(S(=O)(=O)NC2CCN(c3ccnc(Nc4ccc(F)cc4)n3)C2)cc1 (stereo not shown) [TCMDC-133598],2.344,–
CNCc1ccc(-c2cccc(CNCc3ccc(-c4ccccc4)cc3)c2)c(C(=O)OC)c1 [TCMDC-139615],117.6,–
CN(c1ccc(NC(=O)Nc2cccc(Cl)c2)cc1)c1ccnc(N)n1 [TCMDC-138782],0.5988,–
COc1ccccc1-c1ccc2nnc(SCC(=O)Nc3ccc4c(c3)OCCO4)n2n1 [TCMDC-124319],10.92,–
CN(C)Cc1ccc2cc(NC(=O)c3ccc(-c4ccc(Cl)cc4)cc3)ccc2c1 [TCMDC-134694],77.36,–
COc1cc(Cc2cnc(N)nc2N)c2c(c1OC)OC(C)C=C2 (stereo not shown) [TCMDC-137896],4.903,–
O=C(NCc1cccnc1)C(c1cc2ccccc2o1)N1CCN(C(c2ccccc2)c2ccccc2)CC1 (stereo not drawn) [TCMDC-141023],15.45,–
Cc1cc(NCc2ccc(F)cc2)nc2cc(O)ccc12 [TCMDC-124412],9.894,–
CCCCCCCCc1[nH]c(C)c(Br)c(=O)c1Br [TCMDC-137433],43.41,–
Cn1cnc(CCNC(=O)c2cccc(-c3csc(-c4nc5ccccc5[nH]4)c3)c2)c1 [TCMDC-132501],74.26,–
Cc1c(C)c2c(c(C)c1O)CC[C@](C)(C(=O)NC1CCC(CN3CCC(c4c[nH]c5ccccc45)CC3)CC1)O2 (stereo partly shown) [TCMDC-139895],–,-20.01
O=C(NCCCCN1CCC2c3cccc(O)c3CCC21)c1ccc(-c2ccccc2)cc1 (stereo not drawn) [TCMDC-139086],3.232,–
O=C(NC1CC1)c1ccc(N2CCOc3ccc(Cl)cc32)s1 [TCMDC-125270],3.185,–
N#Cc1cccc(C(O)CN(Cc2ccccc2)Cc2ccccc2)c1 (stereo not drawn) [TCMDC-131250],62.4,–
Cc1c(CCC#N)c(NCc2ccccc2)n2c(nc3ccccc32)c1C#N [TCMDC-123759],74.35,–
CC(C)c1ccc(S(=O)(=O)Nc2cccc(CCN3CCC(N4CCCCC4)CC3)c2)cc1 [TCMDC-134075],76.83,–
COc1cc(Nc2ccnc3cc(-c4ccccn4)ccc23)cc(OC)c1OC [TCMDC-138203],0.8769,–
